Data taken from PubChem BioAssay (EPA / NIEHS).
Inconclusive results are not listed. Active and inactive are the calls of the source. Rule for the calls, unless noted: active = hit-call score of the fitted dose curve at least 0.9, where 1 is the maximum; inactive = score below 0.9.

How the values were obtained:
[1] = target: Glucocorticoid receptor (Homo sapiens) (UniProt P04150); experiment: ATG_GR_TRANS: Attagene TRANS-FACTORIAL HepG2 Assay for human Glucocorticoid Receptor (GR) (AID 2282978; active = hit-call score of the fitted dose curve at least 0.9, where 1 is the maximum;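 note: activators score as hits since higher reporter transcript over DMSO is fitted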); conditions: HepG2 Attagene TRANS GR reporter, mRNA transcription
Outline: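 Measurement of GAL4-UAS-driven reporter mRNA in human HepG2 liver cells 24 h post-dosing, using RT-PCR with fluorescent labelling and capillary electrophoresis; the transfected constructs report exogenous NR-GAL4 chimera activity, fitted upward against DMSO.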

[2] = target: Oxysterols receptor LXR-beta (Homo sapiens) (UniProt P55055); experiment: ATG_LXRb_TRANS: Attagene TRANS-FACTORIAL HepG2 Assay for human Liver X Receptor beta (LXRb) (AID 2282981; active = hit-call score of the fitted dose curve at least 0.9, where 1 is the maximum); conditions: HepG2 Attagene TRANS GAL4-LXRb reporter, mRNA
Outline: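 HepG2 cells transiently transfected with multiple reporter transcription units carrying chimeric NR-Gal4 proteins acting on GAL4-UAS reporters; compound exposure 24 h. Reporter mRNA quantified by RT-PCR, 6-FAM labelling, HpaI digestion and capillary electrophoresis; gain of signal versus DMSO.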

[3] = ATG_M_06_TRANS: Attagene TRANS-FACTORIAL HepG2 Assay for M06 Transcription Factor (Internal Marker) (AID 2282983; active = hit-call score of the fitted dose curve at least 0.9, where 1 is the maximum;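 note: reporter transcript level by RT-PCR then capillary electrophoresis fluorescence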); conditions: HepG2 Attagene TRANS M06 internal marker reporter
Outline: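 After a 24 h chemical treatment of transfected HepG2, RNA underwent DNase I treatment, reverse transcription and reporter-specific PCR; labelled, HpaI-digested products were sized by capillary electrophoresis. Signal increase relative to DMSO defined activity.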

[4] = target: Nuclear receptor subfamily 4 group A member 2 (Homo sapiens) (UniProt P43354); experiment: ATG_NURR1_TRANS: Attagene TRANS-FACTORIAL HepG2 Assay for human Nuclear Receptor Related Protein 1 (NURR1) (AID 2282985; active = hit-call score of the fitted dose curve at least 0.9, where 1 is the maximum); conditions: HepG2 Attagene TRANS reporter, mRNA readout
Outline: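 HepG2 cells transiently transfected with GAL4-UAS reporter units and chimeric NR-Gal4 constructs; chemical exposure 24 h. Reporter mRNA quantified by RT-PCR, fluorescent labelling and capillary electrophoresis; gain of signal fitted relative to DMSO baseline.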

[5] = target: Transcriptional activator Myb (Homo sapiens) (UniProt P10242); experiment: ATG_Myb_CIS: Attagene CIS-FACTORIAL HepG2 Assay for human Myeloblastosis (Myb) Proto-Oncogene Transcription Factor (AID 2282986); conditions: HepG2 Attagene CIS-FACTORIAL Myb reporter transcription; actives raise or lower the signal
Outline: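 Fluorescence signals from capillary electrophoresis of RT-PCR-amplified reporter cDNA give the read-out. Cells: HepG2 transfected with multiple cis-regulated reporter units. Exposure lasts 24 hours; DMSO defines baseline for gain or loss of signal.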

[6] = target: Nuclear respiratory factor 1 (Homo sapiens) (UniProt Q16656); experiment: ATG_NRF1_CIS: Attagene CIS-FACTORIAL HepG2 Assay for human Nuclear Respiratory Factor 1 (NRF1) Orphan Gene (AID 2282987); conditions: HepG2 NRF1 cis-element reporter, Attagene multiplex; actives raise or lower the signal
Outline: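 Transcriptional reporter readout, one component of a 52-endpoint multiplexed HepG2 panel. Exposure 24 h; mRNA detected via RT-PCR and fluorescent capillary electrophoresis; fitting in both directions against DMSO.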

[7] = ATG_NFI_CIS: Attagene CIS-FACTORIAL HepG2 Assay for human Nuclear Factor I (NFI) (AID 2282989); conditions: HepG2 cis-regulatory reporter, NFI response element transcription; actives raise or lower the signal
Outline: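 Multiplexed cis-reporter system in human HepG2 cells reports native TF activity as reporter mRNA induction 24 h post-dose. Fragments labelled with 6-FAM, HpaI-digested and resolved by capillary electrophoresis; activity fitted both directions versus DMSO.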

[8] = target: Myc proto-oncogene protein (Homo sapiens) (UniProt P01106); experiment: ATG_Myc_CIS: Attagene CIS-FACTORIAL HepG2 Assay for human Myelocytomatosis (Myc) Proto-Oncogene Transcription Factor (AID 2282990); conditions: HepG2, Attagene cis-reporter transcription factor activity; actives raise or lower the signal
Outline: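 DMSO-normalised, bidirectionally fitted reporter mRNA signal. HepG2 cells transfected with cis reporter constructs, treated 24 h; transcripts detected by RT-PCR, 6-FAM primer extension and CE.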

[9] = ATG_NF_kB_CIS: Attagene CIS-FACTORIAL HepG2 Assay for human Nuclear Factor Kappa B (NF-kB) (AID 2282991); conditions: HepG2 Attagene cis-factorial NF-kB reporter mRNA; actives raise or lower the signal
Outline: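 HepG2, transient multi-reporter transfection, cis promoter elements (endogenous TFs). 24 h exposure. Total RNA → RT → PCR → 6-FAM label → HpaI → CE. Gain/loss vs DMSO.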

[10] = ATG_NRF2_ARE_CIS: Attagene CIS-FACTORIAL HepG2 Assay for human Nuclear Factor Erythroid 2 Related Factor 2 (NFR2) response to Antioxidant Response Elements (ARE) (AID 2282992); conditions: HepG2 Attagene ARE/NRF2 reporter, transcription factor activity; actives raise or lower the signal;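 for AC50: reporter mRNA level measured by RT-PCR and capillary electrophoresis fluorescence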
Outline: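 HepG2 cells transiently transfected with multiplexed cis-regulated reporter transcription units measure endogenous transcription factor activity. Reporter mRNA at 24 h is quantified by RT-PCR, fluorescent labelling and capillary electrophoresis, with bidirectional fitting relative to DMSO.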

[11] = ATG_Oct_MLP_CIS: Attagene CIS-FACTORIAL HepG2 Assay for human Octamer-Binding Transcription Factor (Oct) (AID 2282993); conditions: HepG2 Attagene cis-factorial Oct reporter, mRNA; actives raise or lower the signal
Outline: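 After 24 h compound exposure, transfected HepG2 cells were lysed for total RNA; reporter-specific cDNA was PCR-amplified, fluorescently labelled and sized by capillary electrophoresis. Bidirectional curve fitting used DMSO as baseline.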

[12] = target: Cellular tumor antigen p53 (Homo sapiens) (UniProt P04637); experiment: ATG_p53_CIS: Attagene CIS-FACTORIAL HepG2 Assay for human p53 Transcription Factor (AID 2282994); conditions: HepG2 p53 cis-element reporter, Attagene mRNA; actives raise or lower the signal
Outline: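 HepG2 cells transiently transfected with multiplexed cis-regulated reporter transcription units read endogenous TF activity. After 24 h compound exposure, reporter mRNA was quantified by RT-PCR, fluorescent labelling, HpaI digestion and capillary electrophoresis; bidirectional fits versus DMSO baseline.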

[13] = ATG_M_32_TRANS: Attagene TRANS-FACTORIAL HepG2 Assay for M32 Transcription Factor (Internal Marker) (AID 2282984; active = hit-call score of the fitted dose curve at least 0.9, where 1 is the maximum;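 note: transcript level of a background control reporter unit measured by RT-PCR and capillary electrophoresis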); conditions: HepG2 Attagene TRANS M32 internal marker reporter
Outline: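 HepG2 cells transiently transfected with multiple GAL4-UAS reporter transcription units, dosed for 24 hours; reporter mRNA quantified by RT-PCR, 6-FAM primer extension, HpaI digestion and capillary electrophoresis. Gain-of-signal fitted versus DMSO baseline; internal background-control marker.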

[14] = target: Hepatocyte nuclear factor 4-alpha (Homo sapiens) (UniProt P41235); experiment: ATG_HNF4a_TRANS: Attagene TRANS-FACTORIAL HepG2 Assay for human Hepatocyte Nuclear Factor 4 alpha (HNF4a) (AID 2282982; active = hit-call score of the fitted dose curve at least 0.9, where 1 is the maximum); conditions: HepG2 HNF4a transactivation reporter, mRNA readout
Outline: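 HepG2 cells transiently transfected with multiplexed GAL4-UAS reporter units responsive to chimeric NR-GAL4 proteins; compound exposure 24 h. Reporter mRNA quantified by RT-PCR, 6-FAM labelling, HpaI digestion and capillary electrophoresis; gain of signal versus DMSO baseline.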

[15] = BSK_3C_TissueFactor: BioMAP Diversity Plus: 3C Assay for Tissue Factor Biomarker Activity (AID 2282997); conditions: BioMAP 3C HUVEC, tissue factor biomarker readout; actives raise or lower the signal
Outline: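 Human vascular primary cells (umbilical vein endothelium) received test chemical; Tissue Factor was determined by ELISA at 24 h, and both gain and loss of signal versus DMSO were fitted.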

[16] = BSK_3C_uPAR: BioMAP Diversity Plus: 3C Assay for Urokinase-type plasminogen activator receptor (uPAR) Biomarker Activity (AID 2282998); conditions: BioMAP 3C HUVEC, uPAR biomarker ELISA; actives raise or lower the signal
Outline: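 Values derive from bidirectional curve fitting relative to DMSO, which served as baseline of activity. uPAR was measured by ELISA in human umbilical vein endothelial primary cultures 24 h after compound addition.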

[17] = BSK_3C_VCAM1: BioMAP Diversity Plus: 3C Assay for Vascular cell adhesion molecule 1 (VCAM1) Biomarker Activity (AID 2282999); conditions: BioMAP 3C HUVEC, VCAM1 ELISA, cytokine-stimulated; actives raise or lower the signal
Outline: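 Human umbilical vein endothelial cells were dosed with compound for 24 h, after which cell-surface VCAM-1 was quantified by ELISA. Bidirectional curve fitting used DMSO as negative control and activity baseline.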

[18] = BSK_4H_Eotaxin3: BioMAP Diversity Plus: 4H Assay for Eotaxin 3 Biomarker Activity (AID 2283000); conditions: primary human endothelial cells (HUVEC); actives raise or lower the signal;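 note: CCL26 protein level quantified by ELISA in parallel with SRB cytotoxicity check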
Outline: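 Readout is Eotaxin-3 (CCL26) level by ELISA in primary human umbilical vein endothelial cells harvested 24 h after chemical exposure; activity fitted in both directions against DMSO control.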

Measured: AC50

Sequence of Nuclear respiratory factor 1 (Homo sapiens) (Q16656 whole entry, looked up): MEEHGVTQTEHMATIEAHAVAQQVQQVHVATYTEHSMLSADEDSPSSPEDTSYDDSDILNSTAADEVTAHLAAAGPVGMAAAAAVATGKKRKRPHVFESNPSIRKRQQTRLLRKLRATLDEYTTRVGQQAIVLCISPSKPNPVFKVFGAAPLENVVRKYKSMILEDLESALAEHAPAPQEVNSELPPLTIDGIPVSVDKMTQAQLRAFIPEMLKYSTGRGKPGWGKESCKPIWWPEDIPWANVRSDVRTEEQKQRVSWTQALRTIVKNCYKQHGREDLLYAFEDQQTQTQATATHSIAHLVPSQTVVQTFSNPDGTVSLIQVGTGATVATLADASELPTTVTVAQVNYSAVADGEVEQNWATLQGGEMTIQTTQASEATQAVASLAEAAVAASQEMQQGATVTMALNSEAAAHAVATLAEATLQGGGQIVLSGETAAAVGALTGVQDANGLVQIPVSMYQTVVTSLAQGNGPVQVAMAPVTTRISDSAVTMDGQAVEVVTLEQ
Sequence of Hepatocyte nuclear factor 4-alpha (Homo sapiens) (P41235 whole entry, looked up, the tested form may be a part): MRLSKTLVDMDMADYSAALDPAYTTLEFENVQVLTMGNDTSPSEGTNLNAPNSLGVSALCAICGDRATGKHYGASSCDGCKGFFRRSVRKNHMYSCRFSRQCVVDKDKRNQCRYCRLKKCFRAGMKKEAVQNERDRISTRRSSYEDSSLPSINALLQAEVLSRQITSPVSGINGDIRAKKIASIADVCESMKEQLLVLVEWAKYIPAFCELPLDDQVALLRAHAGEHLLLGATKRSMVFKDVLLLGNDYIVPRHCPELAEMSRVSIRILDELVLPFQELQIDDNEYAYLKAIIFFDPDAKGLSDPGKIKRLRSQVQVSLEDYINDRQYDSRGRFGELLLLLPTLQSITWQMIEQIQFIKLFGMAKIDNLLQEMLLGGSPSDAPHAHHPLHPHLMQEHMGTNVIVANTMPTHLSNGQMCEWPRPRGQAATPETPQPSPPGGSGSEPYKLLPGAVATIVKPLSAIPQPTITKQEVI
Sequence of Cellular tumor antigen p53 (Homo sapiens) (P04637 whole entry, looked up): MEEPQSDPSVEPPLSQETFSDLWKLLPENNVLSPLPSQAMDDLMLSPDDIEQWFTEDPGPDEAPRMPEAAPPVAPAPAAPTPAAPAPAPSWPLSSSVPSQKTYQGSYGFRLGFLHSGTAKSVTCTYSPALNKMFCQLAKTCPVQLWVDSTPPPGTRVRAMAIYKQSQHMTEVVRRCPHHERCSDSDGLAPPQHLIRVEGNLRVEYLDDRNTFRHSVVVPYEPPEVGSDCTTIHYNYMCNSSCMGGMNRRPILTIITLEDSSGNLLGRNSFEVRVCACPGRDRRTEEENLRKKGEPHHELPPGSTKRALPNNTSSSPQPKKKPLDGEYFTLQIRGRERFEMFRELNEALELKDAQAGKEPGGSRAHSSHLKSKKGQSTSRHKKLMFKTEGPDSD
Sequence of Nuclear receptor subfamily 4 group A member 2 (Homo sapiens) (P43354 whole entry, looked up, the tested form may be a part): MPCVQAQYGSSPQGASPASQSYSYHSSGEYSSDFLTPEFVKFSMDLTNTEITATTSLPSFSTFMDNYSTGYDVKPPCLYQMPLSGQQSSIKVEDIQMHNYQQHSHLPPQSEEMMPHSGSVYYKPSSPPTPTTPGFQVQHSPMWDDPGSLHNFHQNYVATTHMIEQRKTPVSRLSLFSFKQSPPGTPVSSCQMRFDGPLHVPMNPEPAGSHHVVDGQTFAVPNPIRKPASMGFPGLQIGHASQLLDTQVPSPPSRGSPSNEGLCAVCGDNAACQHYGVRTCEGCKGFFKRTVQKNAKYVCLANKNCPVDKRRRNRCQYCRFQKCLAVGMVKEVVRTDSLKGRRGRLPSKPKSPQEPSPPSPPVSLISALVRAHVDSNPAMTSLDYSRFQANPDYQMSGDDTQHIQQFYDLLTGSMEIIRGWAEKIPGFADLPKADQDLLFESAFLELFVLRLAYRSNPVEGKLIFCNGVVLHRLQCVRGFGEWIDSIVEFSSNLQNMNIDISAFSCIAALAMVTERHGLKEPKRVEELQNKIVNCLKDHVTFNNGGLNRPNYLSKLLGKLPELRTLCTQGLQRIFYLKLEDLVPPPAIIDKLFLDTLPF
Sequence of Glucocorticoid receptor (Homo sapiens) (P04150 whole entry, looked up, the tested form may be a part): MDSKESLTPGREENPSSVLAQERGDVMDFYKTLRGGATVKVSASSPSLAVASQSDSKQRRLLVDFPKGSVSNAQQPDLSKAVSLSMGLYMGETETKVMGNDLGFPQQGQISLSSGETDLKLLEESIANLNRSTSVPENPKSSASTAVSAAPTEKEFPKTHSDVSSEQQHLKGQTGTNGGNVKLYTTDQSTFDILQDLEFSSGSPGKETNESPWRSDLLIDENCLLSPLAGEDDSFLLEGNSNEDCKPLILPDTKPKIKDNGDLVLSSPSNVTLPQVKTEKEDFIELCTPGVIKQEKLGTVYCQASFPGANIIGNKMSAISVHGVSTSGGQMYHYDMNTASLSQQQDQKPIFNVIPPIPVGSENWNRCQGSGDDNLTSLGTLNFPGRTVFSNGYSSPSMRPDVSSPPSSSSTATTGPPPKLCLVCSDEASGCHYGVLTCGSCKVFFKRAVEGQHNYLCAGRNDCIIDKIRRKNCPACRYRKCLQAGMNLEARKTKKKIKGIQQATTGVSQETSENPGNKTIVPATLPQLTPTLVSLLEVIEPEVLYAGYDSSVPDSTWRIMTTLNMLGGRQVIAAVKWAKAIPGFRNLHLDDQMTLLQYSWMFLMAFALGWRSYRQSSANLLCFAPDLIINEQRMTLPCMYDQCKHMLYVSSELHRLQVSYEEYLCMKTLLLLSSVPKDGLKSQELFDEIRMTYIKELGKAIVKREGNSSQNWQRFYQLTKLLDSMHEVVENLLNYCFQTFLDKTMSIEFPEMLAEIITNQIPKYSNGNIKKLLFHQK
Sequence of Myc proto-oncogene protein (Homo sapiens) (P01106 whole entry, looked up): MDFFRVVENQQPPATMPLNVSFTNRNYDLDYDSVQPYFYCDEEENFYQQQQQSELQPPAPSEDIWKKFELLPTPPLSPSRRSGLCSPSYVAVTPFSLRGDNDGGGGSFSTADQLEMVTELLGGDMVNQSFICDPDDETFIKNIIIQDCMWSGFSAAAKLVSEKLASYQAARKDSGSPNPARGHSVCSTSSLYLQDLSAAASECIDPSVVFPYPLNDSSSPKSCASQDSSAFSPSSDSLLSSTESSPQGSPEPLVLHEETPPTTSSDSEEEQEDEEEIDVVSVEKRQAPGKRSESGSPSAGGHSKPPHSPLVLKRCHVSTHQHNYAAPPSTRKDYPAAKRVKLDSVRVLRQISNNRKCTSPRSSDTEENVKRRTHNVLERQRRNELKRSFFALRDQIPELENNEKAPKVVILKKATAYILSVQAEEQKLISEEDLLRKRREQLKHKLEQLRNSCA
Sequence of Transcriptional activator Myb (Homo sapiens) (P10242 whole entry, looked up): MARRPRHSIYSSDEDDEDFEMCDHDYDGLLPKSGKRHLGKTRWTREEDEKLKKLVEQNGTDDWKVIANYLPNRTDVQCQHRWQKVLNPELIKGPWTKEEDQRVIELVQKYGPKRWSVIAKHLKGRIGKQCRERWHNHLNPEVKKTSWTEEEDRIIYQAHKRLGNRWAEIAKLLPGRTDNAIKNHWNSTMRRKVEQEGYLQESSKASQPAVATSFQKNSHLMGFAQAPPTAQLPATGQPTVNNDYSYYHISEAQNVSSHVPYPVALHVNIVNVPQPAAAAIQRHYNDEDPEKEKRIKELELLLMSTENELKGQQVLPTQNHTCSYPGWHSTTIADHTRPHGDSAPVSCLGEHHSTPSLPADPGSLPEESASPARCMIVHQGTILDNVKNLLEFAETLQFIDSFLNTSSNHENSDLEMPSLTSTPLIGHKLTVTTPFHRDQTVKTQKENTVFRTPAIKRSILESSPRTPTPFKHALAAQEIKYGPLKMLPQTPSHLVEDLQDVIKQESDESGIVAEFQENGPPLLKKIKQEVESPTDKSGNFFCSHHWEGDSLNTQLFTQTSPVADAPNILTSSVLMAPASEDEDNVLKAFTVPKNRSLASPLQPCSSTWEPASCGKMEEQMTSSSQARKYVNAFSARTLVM
Sequence of Oxysterols receptor LXR-beta (Homo sapiens) (P55055 whole entry, looked up, the tested form may be a part): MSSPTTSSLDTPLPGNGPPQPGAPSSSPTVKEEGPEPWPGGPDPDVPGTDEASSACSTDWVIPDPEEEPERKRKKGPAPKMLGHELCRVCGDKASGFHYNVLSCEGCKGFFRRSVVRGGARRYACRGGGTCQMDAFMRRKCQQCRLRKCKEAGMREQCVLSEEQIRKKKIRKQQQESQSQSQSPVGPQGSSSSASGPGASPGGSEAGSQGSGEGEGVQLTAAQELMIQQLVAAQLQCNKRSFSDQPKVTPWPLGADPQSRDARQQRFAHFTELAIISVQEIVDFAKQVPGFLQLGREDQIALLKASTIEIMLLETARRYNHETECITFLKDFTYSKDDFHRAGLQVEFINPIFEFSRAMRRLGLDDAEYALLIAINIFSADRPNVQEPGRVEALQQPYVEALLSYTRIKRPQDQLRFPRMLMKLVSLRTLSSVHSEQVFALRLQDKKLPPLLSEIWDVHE

CCCCCCCCCCCCCOS(=O)(=O)O
not listed: [13] | [14] | [15] | [16] | [17] | [18]
inactive: all other assays above

O=[N+]([O-])c1ccc(Nc2ccc(Nc3ccccc3)c(S(=O)(=O)O)c2)c([N+](=O)[O-])c1
inactive: [1] | [2] | [13] | [6] | [7] | [8] | [9] | [11]
active: [10] 171 µM | [12] 178 µM

CNCCCC12CCC(c3ccccc31)c1ccccc12
active: [7] 11.1 µM | [11] 15.4 µM | [12] 16 µM
not listed: [4] | [13] | [15] | [16] | [17] | [18]
inactive: all other assays above

Nc1cc(N)cc(C(=O)O)c1
not listed: [4] | [12] | [14] | [15] | [16] | [17] | [18]
inactive: all other assays above

O=[N+]([O-])c1ccc(C=Cc2ccc([N+](=O)[O-])cc2S(=O)(=O)O)c(S(=O)(=O)O)c1
inactive: [1] | [14] | [3] | [4] | [5] | [6] | [8] | [9] | [10] | [11]

CCCCC(CC)COC(=O)/C=C\C(=O)OCC(CC)CCCC (stereo not drawn)
active: [9] 45.6 µM | [10] 9.08 µM
not listed: [2] | [3] | [13] | [14]
inactive: all other assays above

CCOC(=S)SSC(=S)OCC
inactive: [1] | [14] | [13] | [5] | [6] | [7] | [8] | [10] | [11] | [12]

FC1(F)C(F)(F)C(F)(F)C2(F)C(F)(C1(F)F)C(F)(F)C(F)(F)C1(F)C(F)(F)C(F)(F)C(F)(F)C(F)(F)C12F (stereo not drawn)
not listed: [2] | [4] | [13] | [15] | [16] | [17] | [18]
inactive: all other assays above

COc1cccc(OC)c1
inactive: [1] | [2] | [5] | [6] | [7] | [8] | [9] | [10] | [11] | [12]

C=CC[N+](C)(C)CC=C
not listed: [2] | [15] | [16] | [17] | [18]
inactive: all other assays above
